Results on three compounds are retold here after PubChem BioAssay AID504725 (Broad Institute, 2011).

Entries with a potency or affinity are not part of this list. A number with no mark means an inactive call. The rule behind the calls is not given here.

The target of the assay is KSHV LANA C-terminal domain (residues 932-1162) binding to LBS DNA (UniProt O40947). Briefly: inhibitors of C-LANA binding to LBS DNA, dose response, biochemical, fluorescence polarization, cherry-picked samples (AID 504725). Particulars: MBP-C-LANA / FAM-LBS DNA fluorescence polarization, percent change from plate compound-well median; series mostly up to 35 µM; activity change, negative = inhibition: at the top concentration. A general note: Fluorescence polarisation rises when a labelled molecule tumbles more slowly, as on binding a larger partner.
Regarding `CC(C)C(=O)N1CCN(c2ccccc2NC(=S)NC(=O)c2ccco2)CC1`, the “activity change, negative = inhibition” value is -4.33%.

Consider `CN(c1ccc(OCC(=O)OCC(=O)c2c(N)n(C)c(=O)n(C)c2=O)cc1)S(=O)(=O)c1ccc2ccccc2c1`, for which the “activity change, negative = inhibition” value was 1.36%.

For the compound `CC(=O)Nc1ccc(S(=O)(=O)Nc2ccccc2N2CCOCC2)cc1`, the “activity change, negative = inhibition” value is -0.673%.
